Measured values taken from PubChem BioAssay (NCATS).
Records with an inconclusive call do not appear. Calls of active or inactive are those of the source. Unless noted, the call rests on the fitted dose curve; in most records, active means well fitted curve in the direction sought with a large enough effect; inconclusive means small, poorly fitted or top-dose-only effect, or another doubt; inactive means no such curve, though single readings can be large; an effect the other way counts as inactive or inconclusive.

How the values were obtained:
[1] = biological target: Ferritin light chain (Equus caballus) (UniProt P02791); experiment: qHTS Validation Assay for Identification of Novel General Anesthetics (AID 2323); details: horse apoferritin, anesthetic-site fluorescent probe displacement; series mostly up to 76.9 µM
Sequence of Ferritin light chain (Equus caballus) (P02791 2-175 limits assumed): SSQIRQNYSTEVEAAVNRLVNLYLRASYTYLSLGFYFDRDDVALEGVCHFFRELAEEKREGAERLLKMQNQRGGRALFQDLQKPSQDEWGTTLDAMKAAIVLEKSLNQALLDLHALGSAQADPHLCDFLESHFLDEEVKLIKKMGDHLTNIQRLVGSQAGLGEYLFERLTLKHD
Outline: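 Competitive displacement of the profluorescent anesthetic 1-AMA (50% saturated, PBS) from 10 uM apoferritin, 10 min, room temperature. Activity is normalized 380/535 nm fluorescence; concentration-response fitted with a four-parameter Hill equation.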

[2] = biological target: ATP-dependent DNA helicase Q1 (Homo sapiens) (UniProt P46063); experiment: qHTS Validation Assay for Inhibitors of RecQ-Like Dna Helicase 1 (RECQ1) (AID 2353); details: recombinant RECQ1 helicase DNA unwinding assay; series mostly up to 25.6 µM
Sequence of ATP-dependent DNA helicase Q1 (Homo sapiens) (P46063 whole entry, looked up): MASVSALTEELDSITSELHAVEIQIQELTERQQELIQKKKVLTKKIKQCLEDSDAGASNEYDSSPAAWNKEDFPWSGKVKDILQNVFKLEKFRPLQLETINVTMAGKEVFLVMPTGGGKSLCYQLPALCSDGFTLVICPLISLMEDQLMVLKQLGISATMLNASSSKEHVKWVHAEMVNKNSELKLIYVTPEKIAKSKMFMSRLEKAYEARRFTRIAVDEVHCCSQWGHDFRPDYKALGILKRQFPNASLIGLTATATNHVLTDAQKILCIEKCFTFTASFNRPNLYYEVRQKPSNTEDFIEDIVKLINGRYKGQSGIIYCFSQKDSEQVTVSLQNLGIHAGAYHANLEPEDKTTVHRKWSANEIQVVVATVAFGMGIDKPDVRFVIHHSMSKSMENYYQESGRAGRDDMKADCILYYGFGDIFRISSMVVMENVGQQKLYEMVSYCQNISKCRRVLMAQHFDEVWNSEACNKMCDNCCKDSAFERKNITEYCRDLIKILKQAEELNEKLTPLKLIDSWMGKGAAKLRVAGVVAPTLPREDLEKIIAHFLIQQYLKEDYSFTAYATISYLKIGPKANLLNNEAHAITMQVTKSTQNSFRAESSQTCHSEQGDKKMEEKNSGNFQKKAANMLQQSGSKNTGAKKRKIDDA
Outline: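 50 nM RECQ1T1 preincubated 15 min with compound in Tris pH 8.0 buffer with MgCl2, DTT, Tween-20 and 2.5 ug/ml poly(dI-dC); started with 200 nM TAMRA/BHQ-2 forked duplex and 2 mM ATP. Unwinding read as fluorescence (525/598 nm), two reads 2 h apart.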

[3] = High Content Imaging Cell-Based qHTS for Inhibitors of the mTORC1 Signaling Pathway in MEF (Tsc2-/-, p53-/-) Cells (AID 2666); details: series mostly up to 38.3 µM;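 further: percent of cells scored positive for phospho-rpS6 Ser235/236 immunostaining by imaging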; further: potency means the concentration at half of the fitted maximal effect
Outline: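 Phospho-rpS6 (Ser235/236) immunofluorescence, normalized and scored as % positive cells using rapamycin and DMSO controls, was read in empty-vector Tsc2-/-, p53-/- MEFs after 24 h compound exposure at 37 C; propidium iodide counted cells.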

[4] = High Content Imaging Cell-Based qHTS for Inhibitors of the mTORC1 Signaling Pathway in MEF Cells (AID 2667); details: series mostly up to 38.3 µM; further: potency means the concentration at half of the fitted maximal effect
Outline: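 WT MEFs (Tsc2-/-, p53-/- re-expressing Tsc2), in DMEM + 10% FBS, were treated with compound for 24 h at 37 C. Cells were then fixed and stained for phospho-rpS6 Ser235/236 with propidium iodide as cell count. Values are % positive cells, with thresholds set against rapamycin-treated cells.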

[5] = Validation screen for inhibitors of Lassa infection (AID 463096; calls by dose curve; further: potency means the concentration at half of the fitted maximal effect); details: Lassa virus infection, cell-based; series mostly up to 46.1 µM
[6] = biological target: DNA polymerase III PolC-type (Bacillus subtilis (strain 168)) (UniProt P13267); experiment: qHTS Validation Assay for the Inhibitors of DNA Replication in Gram-Positive Bacteria (AID 485295); details: Gram-positive bacterial DNA replication assay; series mostly up to 57.1 µM; further: potency means the concentration at half of the fitted maximal effect
Sequence of DNA polymerase III PolC-type (Bacillus subtilis (strain 168)) (P13267 whole entry, looked up): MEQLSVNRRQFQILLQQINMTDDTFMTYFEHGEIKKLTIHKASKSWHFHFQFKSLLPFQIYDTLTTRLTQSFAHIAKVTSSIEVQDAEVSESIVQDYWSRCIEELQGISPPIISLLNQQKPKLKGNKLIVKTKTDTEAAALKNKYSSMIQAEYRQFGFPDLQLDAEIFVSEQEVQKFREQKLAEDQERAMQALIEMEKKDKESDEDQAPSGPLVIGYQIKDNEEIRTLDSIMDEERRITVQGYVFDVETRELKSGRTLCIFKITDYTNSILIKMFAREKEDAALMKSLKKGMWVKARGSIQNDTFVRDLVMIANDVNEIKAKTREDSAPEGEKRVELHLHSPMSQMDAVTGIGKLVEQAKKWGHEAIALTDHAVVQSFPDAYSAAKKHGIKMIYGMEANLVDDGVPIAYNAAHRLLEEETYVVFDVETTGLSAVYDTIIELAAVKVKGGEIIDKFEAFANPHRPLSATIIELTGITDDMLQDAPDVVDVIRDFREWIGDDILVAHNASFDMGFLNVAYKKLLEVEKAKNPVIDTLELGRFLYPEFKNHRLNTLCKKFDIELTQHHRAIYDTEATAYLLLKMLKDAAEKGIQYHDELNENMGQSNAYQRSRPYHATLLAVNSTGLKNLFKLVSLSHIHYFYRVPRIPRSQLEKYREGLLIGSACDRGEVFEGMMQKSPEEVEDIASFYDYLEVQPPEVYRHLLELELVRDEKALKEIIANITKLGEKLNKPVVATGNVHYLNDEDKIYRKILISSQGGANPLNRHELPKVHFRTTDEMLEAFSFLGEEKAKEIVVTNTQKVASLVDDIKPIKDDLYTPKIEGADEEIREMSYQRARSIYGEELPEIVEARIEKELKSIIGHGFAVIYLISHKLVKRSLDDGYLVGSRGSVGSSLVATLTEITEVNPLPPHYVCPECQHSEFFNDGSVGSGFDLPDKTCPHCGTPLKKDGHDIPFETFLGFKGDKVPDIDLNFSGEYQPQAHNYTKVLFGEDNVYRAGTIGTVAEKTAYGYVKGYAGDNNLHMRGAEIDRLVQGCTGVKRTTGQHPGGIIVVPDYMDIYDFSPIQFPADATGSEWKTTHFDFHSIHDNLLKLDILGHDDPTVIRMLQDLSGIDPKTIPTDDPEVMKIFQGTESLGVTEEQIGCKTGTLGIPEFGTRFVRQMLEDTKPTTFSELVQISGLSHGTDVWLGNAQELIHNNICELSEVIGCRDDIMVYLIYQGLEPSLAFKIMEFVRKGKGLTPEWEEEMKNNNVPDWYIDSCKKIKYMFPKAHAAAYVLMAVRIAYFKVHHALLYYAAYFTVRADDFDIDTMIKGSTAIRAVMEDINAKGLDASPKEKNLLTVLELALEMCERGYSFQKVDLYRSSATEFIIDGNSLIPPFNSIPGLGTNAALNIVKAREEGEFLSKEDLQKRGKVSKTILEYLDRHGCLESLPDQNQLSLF
Outline: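 Double-stranded DNA product detected by PicoGreen fluorescence after EDTA quench. Compound incubated with B. subtilis holoenzyme (PolC, beta subunit, SSB, primase) before substrate addition; primed replication of M13Gori with dNTPs and NTPs at room temperature; DMSO defines 0% inhibition.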

[7] = Cytometry Cell-Based qHTS for Inhibitors of the mTORC1 Signaling Pathway in MEF cells (AID 2668); details: mTORC1 pathway readout; series mostly up to 38.3 µM; further: potency means the concentration at half of the fitted maximal effect
Outline: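 Phospho-rpS6 (Ser235/236) immunofluorescence over PI signal, scored as % positive cells using thresholds from 7.5 nM rapamycin and DMSO wells, after 24 h compound exposure of WT-Tsc2-rescued Tsc2-/-, p53-/- MEFs. PI cell count recorded for viability.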

[8] = Validation screen for small molecules that induce DNA re-replication in MCF 10A normal breast cells (AID 463097); details: MCF 10A cells, DNA re-replication phenotype imaging; series mostly up to 46.1 µM; further: nearly all actives have a fitted effect of over 60% in size; further: potency means the concentration at half of the fitted maximal effect
Outline: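 Read-out is Hoechst total nuclear intensity by fluorescence scanning imager, flagging increased high-DNA-content nuclei. Compounds were incubated with MCF 10A cells for 48 hr (37 C, 5% CO2) before 40 min staining.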

[9] = qHTS Assay for Identification of Small Molecule Inducers of Hypoxia Response (AID 2120; active means well fitted curve in the direction sought with a large enough effect in the signal ratio, with a control signal flat, not every such curve was filed as active; the % refers to the signal ratio); details: hypoxia response reporter cells, beta-lactamase ratio readout; series mostly up to 104 µM
Outline: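 ME-180 HRE-bla cells plated in Opti-MEM/0.5% dialyzed FBS, rested 4-5 h, then dosed with compound titrations by pin tool. After 17 h at 37 degrees C, CCF4 dye loaded 2.5 h at RT; 460/530 nm ratio gave %Activity and AC50.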

[10] = qHTS Assay for Modulators of Human Peripheral Myelin Protein 22 (PMP22) Expression/Activity (AID 1967; active means well fitted curve in the direction sought with a large enough effect in the signal ratio; the % refers to the signal ratio); details: Cell-based PMP22 reporter, dual-color luciferase ratio, mouse Pmp22 promoter in mouse Schwann cells; series mostly up to 115 µM
Outline: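 Readout is the corrected green/red luminescence ratio after 24 h compound exposure, normalised to untreated cells (0%). Engineered MSC80 mouse Schwann cells express green luciferase from the mouse Pmp22 promoter and red luciferase from EF-alpha as internal control.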

Measured: Potency

O=c1[nH]c2ccccc2n1CCCN1CCC(n2c(=O)[nH]c3cc(Cl)ccc32)CC1
inactive: [1] | [2] | [3] | [4] | [5] | [6]

c1ccc2c(c1)OCC(C1=NCCN1)O2 (configuration not stated)
active: [4] 6.56 µM | [7] 4.65 µM | [5] 20 µM | [8] 7.94 µM
inactive: [1] | [2] | [6]

c1ccc(C2CC2)c(OCC2=NCCN2)c1
not listed: [9] | [10]
inactive: all other assays above

CCOP(=S)(OCC)Oc1cc(C)nc(C(C)C)n1
inactive: [9]

NCC(CC(=O)O)c1ccc(Cl)cc1 (configuration not stated)
not listed: [9] | [10]
inactive: all other assays above

CC(=O)[C@H]1CC[C@H]2[C@@H]3CC[C@H]4C[C@H](O)CC[C@]4(C)[C@H]3C(=O)C[C@]12C
not listed: [9]
inactive: all other assays above

Nc1ccncc1
not listed: [9] | [10]
inactive: all other assays above

C[C@]12C/C(=C/O)C(=O)C[C@@H]1CC[C@@H]1[C@@H]2CC[C@@]2(C)[C@H]1CC[C@]2(C)O
inactive: [9]

N#CC(C#N)=Cc1ccc(O)c(O)c1
not listed: [9] | [10]
inactive: all other assays above

CCCN1CCC[C@@H]2Cc3nc(N)ncc3C[C@H]21
not listed: [9] | [10]
inactive: all other assays above

Cc1cccc(C)c1NC1=NCCCS1
not listed: [9] | [10]
inactive: all other assays above

c1ccc2c(c1)Nc1ccccc1S2
inactive: [9]

Cc1ccc(S(=O)(=O)N[C@@H](CCCCN)C(=O)CCl)cc1
not listed: [9] | [10]
inactive: all other assays above

CC(CCc1ccccc1)NC(C)C(O)c1ccc(O)cc1 (configuration not stated)
not listed: [9] | [10]
inactive: all other assays above

Clc1cccc(N2CCNCC2)c1
inactive: [1] | [2] | [5] | [8]

COc1ccc(Cc2nccc3cc(OC)c(OC)cc23)cc1OC
inactive: [1] | [2] | [5] | [8]

OCCN1CCN(CCCN2c3ccccc3Sc3ccc(C(F)(F)F)cc32)CC1
inactive: [1]

NCC1(CC(=O)O)CCCCC1
not listed: [9] | [10]
inactive: all other assays above

NN=C(N)N
not listed: [9] | [10]
inactive: all other assays above

Cc1ncc(CNC(=O)N(CCCl)N=O)c(N)n1
not listed: [9] | [10]
inactive: all other assays above

CCC1(C2=NCCN2)Cc2ccccc2O1 (configuration not stated)
not listed: [9] | [10]
inactive: all other assays above

COC[C@H]1OC(=O)c2coc3c2[C@@]1(C)C1=C(C3=O)C2CCC(=O)[C@@]2(C)C[C@H]1OC(C)=O (some centres not stated)
inactive: [1] | [2] | [3] | [4] | [7] | [6]

CN1C[C@H](CNC(=O)OCc2ccccc2)C[C@@H]2c3cccc4c3c(cn4C)C[C@H]21
inactive: [1] | [2] | [4] | [7] | [6]
active: [8] 15.8 µM

CC[N+](CC)(CC)CC
inactive: [1] | [2] | [5] | [8]

CCCC(C)(COC(N)=O)COC(=O)NC(C)C (configuration not stated)
not listed: [10]
inactive: all other assays above

Oc1ccccc1-c1ccccc1
inactive: [9]

NCC(O)c1ccc(O)cc1 (configuration not stated)
not listed: [10]
inactive: all other assays above

OCCOc1ccccc1
inactive: [9]

CNCC(O)c1ccc(O)cc1 (configuration not stated)
not listed: [10]
inactive: all other assays above

COc1ccccc1N1CCNCC1
not listed: [9]
inactive: all other assays above

CCn1cc(C(=O)O)c(=O)c2ccc(C)nc21
inactive: [10] | [1] | [2] | [5] | [8]

O=C1NCN(c2ccccc2)C12CCN(CC1COc3ccccc3O1)CC2 (configuration not stated)
not listed: [9]
inactive: all other assays above

Cc1ccccc1N1C(=O)c2cc(S(N)(=O)=O)c(Cl)cc2NC1C (configuration not stated)
inactive: [5]

CC(C)=CCOc1c2occc2cc2ccc(=O)oc12
inactive: [3] | [4] | [7] | [6]

COC(=O)[C@H]1[C@H]2C[C@@H]3c4[nH]c5cc(OC)ccc5c4CCN3C[C@H]2C[C@@H](OC(=O)c2cc(OC)c(OC)c(OC)c2)[C@@H]1OC
active: [5] 7.94 µM

COc1ccc(C(CN(C)C)C2(O)CCCCC2)cc1 (configuration not stated)
inactive: [3] | [4] | [7] | [6]

Fc1ccc(C(OCCN2CCN(CCCc3ccccc3)CC2)c2ccc(F)cc2)cc1
inactive: [2] | [6]
active: [7] 18.5 µM | [8] 12.6 µM

CC(=O)[C@H]1CC[C@H]2[C@@H]3CC[C@H]4C[C@](C)(O)CC[C@]4(C)[C@H]3CC[C@]12C
inactive: [3] | [4] | [7] | [6]

COc1ccc(Cl)cc1C(=O)NCCc1ccc(S(=O)(=O)NC(=O)NC2CCCCC2)cc1
inactive: [5]

O=c1[nH]c2ccccc2n1C1CCN(CCCC(c2ccc(F)cc2)c2ccc(F)cc2)CC1
active: [4] 16.5 µM
inactive: [2]

CN/C(=C\[N+](=O)[O-])NCCSCc1ccc(CN(C)C)o1
inactive: [5]

N=c1nc(N2CCCCC2)cc(N)n1O
inactive: [5]

Cc1ccc(S(=O)(=O)NC(=O)NN2CCCCCC2)cc1
inactive: [5]

C=C(C)[C@H]1Cc2c(ccc3c2O[C@@H]2COc4cc(OC)c(OC)cc4[C@@H]2C3=O)O1
active: [4] 0.0465 µM | [7] 0.0585 µM | [5] 5.62 µM | [8] 1.41 µM
inactive: [2] | [3] | [6]

CC[C@@H](CO)NC(=O)[C@@H]1C=C2c3cccc4c3c(cn4C)C[C@H]2N(C)C1
active: [6] 16.8 µM
inactive: [3] | [4] | [7]

CC[C@@H](CO)NC(=O)[C@@H]1C=C2c3cccc4[nH]cc(c34)C[C@H]2N(C)C1
inactive: [3] | [4] | [7]

CCCNC(=O)NS(=O)(=O)c1ccc(Cl)cc1
inactive: [5]

NC(=O)OCC(COC(N)=O)c1ccccc1
inactive: [5]

NNCCc1ccccc1
inactive: [5]

Cc1cc2c(C(C)C)c(O)c(O)c(C=O)c2c(O)c1-c1c(C)cc2c(C(C)C)c(O)c(O)c(C=O)c2c1O
active: [3] 2.61 µM | [4] 14.7 µM | [6] 10.6 µM

C[C@@H]1O[C@@H](O[C@H]2C[C@@H](O)[C@]3(CO)[C@H]4[C@H](O)C[C@]5(C)[C@@H](C6=CC(=O)OC6)CC[C@]5(O)[C@@H]4CC[C@]3(O)C2)[C@H](O)[C@H](O)[C@H]1O
inactive: [3] | [4] | [7] | [6]

CN(C)C(=O)C(CCN1CCC(O)(c2ccc(Cl)cc2)CC1)(c1ccccc1)c1ccccc1
active: [4] 18.5 µM | [7] 13.1 µM | [5] 12.6 µM

COCCCC/C(=N\OCCN)c1ccc(C(F)(F)F)cc1
inactive: [5]

O=C(c1ccccc1)c1ccc2n1CCC2C(=O)O (configuration not stated)
inactive: [5]

CCN(CC)C(=S)SSC(=S)N(CC)CC
active: [5] 10 µM

CCCN1CCC[C@@H]2Cc3[nH]ncc3C[C@H]21
inactive: [3] | [4] | [7] | [6]

O=c1[nH]cc(F)c(=O)[nH]1
inactive: [5]

O=c1n(CCCN2CCN(c3cccc(Cl)c3)CC2)nc2ccccn12
inactive: [5]

Cc1cccc(C)c1NC(=O)CN1CCCC1=O
inactive: [3] | [4] | [7] | [6]

CCN(CC)CCNC(=O)c1cc(Cl)c(N)cc1OC
inactive: [5]

CCN(CC)CCCC(C)Nc1ccnc2cc(Cl)ccc12 (configuration not stated)
inactive: [5]

COC(=O)Nc1nc2ccc(C(=O)c3cccs3)cc2[nH]1
inactive: [5]

CCN(CC)CCOC(=O)C1(C2CCCCC2)CCCCC1
inactive: [5]

CC(O)(CS(=O)(=O)c1ccc(F)cc1)C(=O)Nc1ccc(C#N)c(C(F)(F)F)c1 (configuration not stated)
inactive: [3] | [4] | [7] | [6]

COc1cc2c(c(OC)c1OC)-c1ccc(OC)c(=O)cc1[C@@H](NC(C)=O)CC2
active: [8] 0.0398 µM

O=c1c(O)c(-c2ccc(O)c(O)c2)oc2cc(O)cc(O)c12
active: [6] 10.6 µM
